# According to PubChem BioAssay (Tox21):
# Values joined by “and” are separate entries in the source; they are usually repeats but may differ in a detail not shown here. Identical values can stand only once. Values without a mark were called inactive. Results filed as inconclusive are left out. A call without a number means that no potency is given here. Active and inactive are the calls of the source. Unless noted, calls come from the whole dose curve.
# Tests used:
# [1] = Nuclear factor erythroid 2-related factor 2/antioxidant responsive element (Nrf2/ARE) small molecule agonists: luciferase reporter gene qHTS assay in human keratinocytes (AID 1919969); note: nearly all actives have a fitted effect of over 35% in size; note: potency is the fitted concentration of half-maximal effect
# [2] = target: Gonadotropin-releasing hormone receptor (Homo sapiens) (UniProt P30968); assay: Human gonadotropin-releasing hormone receptor (GnRHR) small molecule agonists, calcium flux assay in GnRHR-HEK293 cells (AID 1920063); note: nearly all actives have a fitted effect of over 35% in size
# Gonadotropin-releasing hormone receptor (Homo sapiens), sequence (P30968 whole entry, looked up): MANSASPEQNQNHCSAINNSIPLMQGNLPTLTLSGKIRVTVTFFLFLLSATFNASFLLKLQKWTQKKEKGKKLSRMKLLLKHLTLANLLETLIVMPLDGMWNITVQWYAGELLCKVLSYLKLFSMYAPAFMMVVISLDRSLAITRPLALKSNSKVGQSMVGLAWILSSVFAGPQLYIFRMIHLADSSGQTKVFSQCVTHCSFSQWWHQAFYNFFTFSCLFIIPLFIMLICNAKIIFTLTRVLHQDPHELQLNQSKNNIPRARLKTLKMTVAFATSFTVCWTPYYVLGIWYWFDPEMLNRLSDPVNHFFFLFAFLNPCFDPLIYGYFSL
# In short: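 Compounds dissolved in DMSO are pin-transferred onto dye-loaded GnRHR-HEK293 cells, which were seeded 18 h before at 37 C/5% CO2. Calcium signal is read as fluorescence intensity at 1 s intervals for 3 min.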
# [3] = target: KiSS-1 receptor (Homo sapiens) (UniProt Q969F8); assay: Human kisspeptin (KISS1R) small molecule agonists, calcium flux assay in KISS1R-HEK293 cells (AID 1920064; active = well fitted curve in the direction sought with a large enough effect in the repeat runs; an effect the other way counts as inactive or inconclusive)
# KiSS-1 receptor (Homo sapiens), sequence (Q969F8 whole entry, looked up): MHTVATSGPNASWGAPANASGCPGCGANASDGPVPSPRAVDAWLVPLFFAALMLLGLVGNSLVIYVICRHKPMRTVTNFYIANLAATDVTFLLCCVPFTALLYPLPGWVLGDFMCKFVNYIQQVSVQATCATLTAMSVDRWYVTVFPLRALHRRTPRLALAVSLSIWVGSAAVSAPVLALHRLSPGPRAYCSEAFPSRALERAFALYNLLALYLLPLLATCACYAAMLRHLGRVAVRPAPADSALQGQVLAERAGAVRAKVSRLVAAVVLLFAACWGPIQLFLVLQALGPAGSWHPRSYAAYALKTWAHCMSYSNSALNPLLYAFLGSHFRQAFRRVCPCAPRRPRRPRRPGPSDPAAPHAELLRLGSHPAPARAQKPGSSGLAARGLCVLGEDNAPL
# In short: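 Cell line: HEK293, stable human KISS1R. Dye loading 1 h at 37 C after 18 h culture. Read: kinetic fluorescence, 480/540 nm, 3 min at 1 s intervals.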
# [4] = G protein-coupled receptor (GPCR) small molecule agonists, calcium flux assay: HEK293 wild type cell line counter screen (AID 1920065)
# In short: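 Tox21 10K compounds, 15 concentrations each in triplicate, pin-transferred in DMSO onto dye-loaded cells; kinetic read at 480/540 nm for 3 min, 1 s intervals.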
# [5] = p53 small molecule agonists, cell-based qHTS assay with human liver microsomes (AID 1963577);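 note: p53 response element beta-lactamase reporter cells with liver microsomes plus NADPH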
# In short: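 p53RE-bla cells; 5 h settle, 37 C/5% CO2; cpd + HLM 0.5 mg/mL + NADPH 0.5 mg/mL (final); 16 h 37 C; LiveBLAzer 2 h RT dark; fluorescence readout.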
# [6] = p53 small molecule agonists, cell-based qHTS assay with rat liver microsomes (AID 1963578)
# In short: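 Rat liver microsome activation: microsomes 0.5 mg/mL, NADPH 0.5 mg/mL final; p53RE-bla cells, 16 h 37 C; LiveBLAzer readout, 2 h RT dark.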
# [7] = p53 small molecule agonists, cell-based qHTS assay with human liver microsomes: qHTS cell viability counter screen (AID 1963579); note: nearly all actives have a fitted effect of over 45% in size; note: potency is the fitted concentration of half-maximal effect
# In short: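 Luminescent CellTiter-Glo read-out, 30 min at room temperature, gauged cytotoxicity in p53RE-bla cells exposed 16 h at 37 C to DMSO-dissolved compounds with metabolic activation by human liver microsomes and NADPH, each 0.5 mg/mL final.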
# [8] = p53 small molecule agonists, cell-based qHTS assay with rat liver microsomes: qHTS cell viability counter screen (AID 1963580); note: nearly all actives have a fitted effect of over 45% in size; note: potency is the fitted concentration of half-maximal effect
# In short: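 Cytotoxicity counter screen: intracellular ATP read by CellTiter-Glo luminescence in the p53 reporter wells. HCT-116 p53RE-bla cells were treated for 16 h at 37 C alongside rat liver microsomes and NADPH, each 0.5 mg/mL final.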
# [9] = p53 small molecule agonists, cell-based qHTS assay: qHTS cell viability counter screen (AID 1963581); note: nearly all actives have a fitted effect of over 45% in size; note: potency is the fitted concentration of half-maximal effect
# In short: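 ATP content measured by luminescence in HCT-116 p53RE-bla cells treated 16 h at 37 C, same wells as the reporter screen.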
# [10] = p53 small molecule agonists, cell-based qHTS assay (AID 1963582; active = well fitted activation curve with a large enough effect in the signal ratio in the repeat runs, not every such curve was filed as active; the % refers to the signal ratio)
# In short: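 16 h compound exposure (37 C) of p53 response element–bla cells, preceded by 5 h recovery at 37 C/5% CO2; read-out via LiveBLAzer B/G FRET substrate, 2 h RT, fluorescence intensity.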
# [11] = target: 5-hydroxytryptamine receptor 2A (Homo sapiens) (UniProt P28223); assay: 5-hydroxytryptamine receptor 2A (HTR2A) small molecule antagonists, cell-based qHTS assay (AID 1963586); note: nearly all actives have a fitted effect of over 45% in size; note: potency is the fitted concentration of half-maximal effect
# 5-hydroxytryptamine receptor 2A (Homo sapiens), sequence (P28223 whole entry, looked up): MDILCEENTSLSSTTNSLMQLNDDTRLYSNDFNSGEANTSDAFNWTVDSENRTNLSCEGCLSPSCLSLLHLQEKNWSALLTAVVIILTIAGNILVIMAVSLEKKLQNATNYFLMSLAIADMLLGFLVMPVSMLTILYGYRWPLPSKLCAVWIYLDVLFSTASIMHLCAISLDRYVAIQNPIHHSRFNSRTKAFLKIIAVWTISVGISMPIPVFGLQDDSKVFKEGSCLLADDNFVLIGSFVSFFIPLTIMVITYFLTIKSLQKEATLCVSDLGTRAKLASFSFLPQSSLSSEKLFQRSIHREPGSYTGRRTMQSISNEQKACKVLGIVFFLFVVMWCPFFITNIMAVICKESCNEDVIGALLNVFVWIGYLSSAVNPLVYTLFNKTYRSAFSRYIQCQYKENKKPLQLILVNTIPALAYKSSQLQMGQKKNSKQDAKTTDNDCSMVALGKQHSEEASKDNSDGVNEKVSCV
# In short: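 CHO cells stably expressing human HTR2A were plated for 18 h at 37 C, then loaded with calcium dye for 1 h. Compounds were preincubated 5 min at room temperature before DOI (4 nM solution) was added. Kinetic fluorescence was read for 3 min.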
# [12] = target: Muscarinic acetylcholine receptor M1 (Homo sapiens) (UniProt P11229); assay: Cholinergic receptor muscarinic 1 (CHRM1) small molecule antagonists, cell-based qHTS assay (AID 1963588); note: nearly all actives have a fitted effect of over 40% in size
# Muscarinic acetylcholine receptor M1 (Homo sapiens), sequence (P11229 whole entry, looked up): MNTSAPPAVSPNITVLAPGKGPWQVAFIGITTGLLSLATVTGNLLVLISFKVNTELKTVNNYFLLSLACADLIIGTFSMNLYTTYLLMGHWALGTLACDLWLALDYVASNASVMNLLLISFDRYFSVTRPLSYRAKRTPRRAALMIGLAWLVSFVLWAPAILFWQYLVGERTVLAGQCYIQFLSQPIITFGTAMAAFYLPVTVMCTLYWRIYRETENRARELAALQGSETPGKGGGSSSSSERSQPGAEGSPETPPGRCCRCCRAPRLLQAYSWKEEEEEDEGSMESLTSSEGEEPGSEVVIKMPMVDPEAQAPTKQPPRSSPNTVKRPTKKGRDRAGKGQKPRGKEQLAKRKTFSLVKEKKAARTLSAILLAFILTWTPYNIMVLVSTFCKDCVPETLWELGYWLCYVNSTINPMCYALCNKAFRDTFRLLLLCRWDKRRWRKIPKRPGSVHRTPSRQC
# In short: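 Compounds were tested at 15 concentrations in three independent runs. Dye-loaded CHRM1-CHO cells were exposed 5 min at room temperature before stimulation by acetylcholine added at 50nM. Intracellular calcium was read kinetically on FDSS for 3 min.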
# [13] = target: Muscarinic acetylcholine receptor M1 (Homo sapiens) (UniProt P11229); assay: Cholinergic receptor muscarinic 1 (CHRM1) small molecule agonists, cell-based qHTS assay (AID 1963589); note: nearly all actives have a fitted effect of over 35% in size
# In short: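 Homogeneous fluorescence calcium flux, agonist mode. Human M1-expressing CHO cells; compound dosed at 15 concentrations, three independent runs; signal sampled every 1 sec.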
# [14] = target: Beta-2 adrenergic receptor (Homo sapiens) (UniProt P07550); assay: Adrenergic beta2 receptor (ADRB2) small molecule antagonists, cell-based qHTS assay (AID 1963592); note: series mostly up to about 92 µM; nearly all actives have a fitted effect of over 50% in size
# Beta-2 adrenergic receptor (Homo sapiens), sequence (P07550 whole entry, looked up): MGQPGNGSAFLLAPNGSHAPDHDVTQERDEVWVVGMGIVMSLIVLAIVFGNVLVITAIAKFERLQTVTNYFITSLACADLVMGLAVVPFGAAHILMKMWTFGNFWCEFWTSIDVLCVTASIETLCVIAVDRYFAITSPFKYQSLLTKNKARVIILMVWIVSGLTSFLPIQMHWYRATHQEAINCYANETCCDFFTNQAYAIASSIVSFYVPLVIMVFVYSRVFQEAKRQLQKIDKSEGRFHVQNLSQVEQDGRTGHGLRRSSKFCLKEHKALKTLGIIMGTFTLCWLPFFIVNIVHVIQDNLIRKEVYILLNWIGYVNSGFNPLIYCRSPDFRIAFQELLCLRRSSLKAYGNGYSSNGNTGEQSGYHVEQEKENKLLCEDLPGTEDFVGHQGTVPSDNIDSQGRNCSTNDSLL
# In short: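 Assay format: CHO-ADRB2 cells, 18-20hr seeding at 37C/5% CO2, then compound plus 1nM isoproterenol agonist mix for 0.5hr RT. Homogeneous time-resolved fluorescence cAMP detection after 1hr, expressed as 665/615 nm ratio.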
# [15] = target: D(2) dopamine receptor (Homo sapiens) (UniProt P14416); assay: Dopamine D2 receptor (DRD2) small molecule agonists, cell-based qHTS assay (AID 1963594); note: nearly all actives have a fitted effect of over 35% in size
# D(2) dopamine receptor (Homo sapiens), sequence (P14416 whole entry, looked up): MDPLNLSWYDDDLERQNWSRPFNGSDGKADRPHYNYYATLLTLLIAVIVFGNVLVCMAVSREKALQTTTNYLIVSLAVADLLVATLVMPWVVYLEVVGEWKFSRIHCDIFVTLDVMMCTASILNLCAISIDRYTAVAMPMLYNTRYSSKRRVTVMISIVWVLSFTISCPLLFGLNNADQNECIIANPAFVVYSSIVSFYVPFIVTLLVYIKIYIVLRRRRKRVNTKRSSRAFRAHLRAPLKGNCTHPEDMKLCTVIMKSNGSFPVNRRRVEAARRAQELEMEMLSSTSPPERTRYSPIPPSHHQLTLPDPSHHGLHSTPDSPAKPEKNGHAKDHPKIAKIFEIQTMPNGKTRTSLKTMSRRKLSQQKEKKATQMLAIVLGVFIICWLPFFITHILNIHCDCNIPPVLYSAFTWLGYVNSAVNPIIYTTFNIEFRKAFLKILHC
# In short: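 cAMP accumulation in DRD2-HEK293 cells measured by HTRF after 1 h detection; compounds added 10 min before NKH477 (200nM […]) forskolin-analogue stimulation, 30 min at room temperature, with Ro20-1724 present at 0.1 mM final.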
# [16] = target: D(2) dopamine receptor (Homo sapiens) (UniProt P14416); assay: Dopamine D2 receptor (DRD2) small molecule antagonists, cell-based qHTS assay (AID 1963595; active = well fitted inhibition curve with a large enough effect in the signal ratio in the repeat runs, with a control signal flat; the % refers to the signal ratio; note: potency is the fitted concentration of half-maximal effect)
# In short: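 Stable D2 receptor HEK293 line, 24 h after seeding. Compound preincubated 10 min, then quinpirole (12 nM) with forskolin analogue NKH477 (200 nM), 30 min, room temperature. Detection by time-resolved FRET of cAMP.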
# [17] = target: 5-hydroxytryptamine receptor 2A (Homo sapiens) (UniProt P28223); assay: 5-hydroxytryptamine receptor 2A (HTR2A) small molecule agonists, cell-based qHTS assay (AID 1963587); note: nearly all actives have a fitted effect of over 30% in size
# In short: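 Kinetic calcium-flux fluorescence (2 min, 1 sec intervals) after compound addition in agonist mode. HTR2A-CHO cells were cultured 18 h, then dye-loaded 1 h at 37 C.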
# [18] = cAMP Responsive Elements (CRE) small molecule agonists, cell-based qHTS assay (AID 1963590)
# In short: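 HEK 293T cells stably bearing CRE-bla were plated at 2,000 cells per well and rested 18 h. Compounds, positive controls or DMSO were added for 3 h at 37 C. LiveBLAzer B/G substrate was then loaded for 2 h at room temperature.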
# [19] = Nuclear factor erythroid 2-related factor 2/antioxidant responsive element (Nrf2/ARE) small molecule agonists: qHTS cell viability counter screen in human keratinocytes (AID 1919968; active = well fitted curve in the direction sought with a large enough effect in the repeat runs; an effect the other way counts as inactive or inconclusive; note: nearly all actives have a fitted effect of over 55% in size)
# In short: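 Cells of the KeratinoSens line were plated at 1,500 per well and left for 5 h before compound transfer from DMSO stocks. After a 23 h incubation (37 C, 5% CO2), CellTiter-Fluor was added. Signal was taken as fluorescence intensity 1 h later.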
# [20] = cAMP Responsive Elements (CRE) small molecule antagonists, cell-based qHTS assay (AID 1963591; active = well fitted inhibition curve with a large enough effect in the signal ratio in the repeat runs, not every such curve was filed as active; the % refers to the signal ratio)
# In short: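 First, CRE-bla HEK293T cells settled 18 h at 37 C. Next, compound and 0.25 uM final NKH477 were applied for 3 h. Last, LiveBLAzer B/G substrate was loaded for 2 h at room temperature.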
Compound,Potency [1],Potency [2],Potency [3],Potency [4],Potency [5],Potency [6],Potency [7],Potency [8],Potency [9],Potency [10],Potency [11],Potency [12],Potency [13],Potency [14],Potency [15],Potency [16],Potency [17],Potency [18],Potency [19],Potency [20]
Cc1ccc(O)c(C(C)(C)C)c1,inactive,inactive,inactive,inactive,inactive,inactive,inactive,inactive,inactive,inactive,33.4 µM (active),inactive,inactive,inactive,inactive,inactive,–,–,–,–
CC1(C)O[C@@H]2C[C@H]3[C@@H]4CCC5=CC(=O)C=C[C@]5(C)[C@H]4[C@@H](O)C[C@]3(C)[C@]2(C(=O)CO)O1,inactive,inactive,inactive,inactive,inactive,inactive,inactive,inactive,inactive,inactive,–,inactive,inactive,inactive,inactive,–,inactive,–,–,–
CCC(=O)OCCc1ccccc1,inactive,inactive,inactive,inactive,inactive,inactive,inactive,inactive,inactive,inactive,inactive,inactive,inactive,inactive,–,inactive,inactive,inactive,–,–
C1=CC2C3C=CC(C3)C2C1 (configuration not stated),–,–,–,inactive,–,–,–,–,–,inactive,–,inactive,–,inactive,–,–,–,inactive,inactive,inactive
C=C[C@](C)(O)CC[C@@H]1[C@@]2(C)CCCC(C)(C)[C@@H]2CC[C@@]1(C)O,inactive,inactive,inactive,inactive,inactive,inactive,32.4 µM (active),45.8 µM (active),9.13 µM (active),inactive,inactive,inactive,inactive,–,–,43.3 µM (active),inactive,–,–,inactive
O=C1c2ccccc2C(=O)N1SC1CCCCC1,21.7 µM (active) and 24.3 µM (active),inactive,inactive,inactive,inactive,inactive,inactive,inactive,inactive,inactive,inactive,inactive,inactive,inactive,inactive,inactive,–,–,–,inactive
COc1cc(NC(C)CCCN)c2ncccc2c1 (configuration not stated),11.9 µM (active),inactive,inactive,inactive,inactive,inactive,inactive,inactive,inactive,inactive,–,–,–,inactive,–,inactive,–,inactive,–,inactive
